# Source: ChEMBL document CHEMBL1961873, “Compounds: GSK PKIS; Assays: Nanosyn kinase panel” (2012)
# How the values were obtained:
# [1] = target: Sphingosine kinase 1 (Homo sapiens) (UniProt Q9NYA1); conditions: at 1 µM;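 also: mean SPHK1 inhibition value reported from the GSK PKIS kinase panel screen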
# [2] = target: T1, Sphingosine kinase 2 (Homo sapiens) (UniProt Q9NRA0); conditions: at 0.1 µM
# T1 sequence (whole entry): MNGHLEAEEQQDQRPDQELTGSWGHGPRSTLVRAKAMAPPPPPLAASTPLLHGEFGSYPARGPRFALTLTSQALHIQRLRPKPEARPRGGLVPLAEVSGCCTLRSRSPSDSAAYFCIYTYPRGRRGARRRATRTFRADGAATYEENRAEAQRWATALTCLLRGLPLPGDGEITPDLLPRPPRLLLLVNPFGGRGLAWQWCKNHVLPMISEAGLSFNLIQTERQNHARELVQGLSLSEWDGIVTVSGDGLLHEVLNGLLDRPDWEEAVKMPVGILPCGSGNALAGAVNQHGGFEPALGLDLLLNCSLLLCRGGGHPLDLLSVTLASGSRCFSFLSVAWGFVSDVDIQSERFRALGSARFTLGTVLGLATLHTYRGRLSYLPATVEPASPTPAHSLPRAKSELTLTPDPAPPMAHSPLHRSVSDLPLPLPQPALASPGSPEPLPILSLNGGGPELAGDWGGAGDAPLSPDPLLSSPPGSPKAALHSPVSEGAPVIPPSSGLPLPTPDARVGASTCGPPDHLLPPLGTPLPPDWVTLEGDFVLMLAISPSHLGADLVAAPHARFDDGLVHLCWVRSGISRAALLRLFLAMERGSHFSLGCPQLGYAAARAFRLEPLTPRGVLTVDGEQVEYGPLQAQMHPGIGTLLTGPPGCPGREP
# [3] = target: T1, Sphingosine kinase 2 (Homo sapiens); conditions: at 1 µM
# [4] = target: Casein kinase II subunit alpha (Homo sapiens) (UniProt P68400); conditions: at 0.1 µM
# Chain of Casein kinase II subunit alpha (Homo sapiens) (P68400 whole entry, looked up): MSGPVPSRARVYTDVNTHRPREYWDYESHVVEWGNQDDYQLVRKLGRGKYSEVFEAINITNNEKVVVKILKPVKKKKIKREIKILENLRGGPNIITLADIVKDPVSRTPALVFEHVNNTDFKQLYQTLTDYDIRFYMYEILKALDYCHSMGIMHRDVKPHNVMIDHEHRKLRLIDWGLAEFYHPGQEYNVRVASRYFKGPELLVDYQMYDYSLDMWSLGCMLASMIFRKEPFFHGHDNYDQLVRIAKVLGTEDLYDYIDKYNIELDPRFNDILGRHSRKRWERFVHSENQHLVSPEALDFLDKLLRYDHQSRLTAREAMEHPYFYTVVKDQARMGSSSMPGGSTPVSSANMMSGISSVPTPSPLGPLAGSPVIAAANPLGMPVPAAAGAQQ
# [5] = target: Casein kinase II subunit alpha (Homo sapiens) (UniProt P68400); conditions: at 1 µM
# [6] = target: T2, Inhibitor of nuclear factor kappa-B kinase subunit alpha (Homo sapiens) (UniProt O15111); conditions: at 0.1 µM
# T2 sequence (whole entry): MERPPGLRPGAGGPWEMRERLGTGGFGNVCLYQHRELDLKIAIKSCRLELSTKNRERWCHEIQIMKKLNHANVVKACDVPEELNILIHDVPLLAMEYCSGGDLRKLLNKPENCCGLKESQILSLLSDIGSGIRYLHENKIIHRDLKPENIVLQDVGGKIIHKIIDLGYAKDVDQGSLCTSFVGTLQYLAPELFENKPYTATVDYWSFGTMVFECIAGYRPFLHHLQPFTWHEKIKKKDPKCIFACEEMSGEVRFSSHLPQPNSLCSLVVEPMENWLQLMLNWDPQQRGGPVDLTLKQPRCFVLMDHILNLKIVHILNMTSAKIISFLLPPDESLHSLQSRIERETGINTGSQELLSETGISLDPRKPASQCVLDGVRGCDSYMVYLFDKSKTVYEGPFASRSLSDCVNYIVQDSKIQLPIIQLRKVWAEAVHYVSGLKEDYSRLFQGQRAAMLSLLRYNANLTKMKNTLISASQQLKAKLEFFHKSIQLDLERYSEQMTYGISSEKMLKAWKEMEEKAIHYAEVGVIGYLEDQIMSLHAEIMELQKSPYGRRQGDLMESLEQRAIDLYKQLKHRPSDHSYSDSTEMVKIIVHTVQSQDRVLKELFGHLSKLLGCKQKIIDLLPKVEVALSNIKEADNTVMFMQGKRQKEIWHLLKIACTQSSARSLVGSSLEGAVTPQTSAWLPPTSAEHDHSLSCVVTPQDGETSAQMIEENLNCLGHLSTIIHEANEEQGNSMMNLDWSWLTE
# [7] = target: T2, Inhibitor of nuclear factor kappa-B kinase subunit alpha (Homo sapiens); conditions: at 1 µM
# [8] = target: T3, Inhibitor of nuclear factor kappa-B kinase subunit beta (Homo sapiens) (UniProt O14920); conditions: at 0.1 µM
# T3 sequence (whole entry): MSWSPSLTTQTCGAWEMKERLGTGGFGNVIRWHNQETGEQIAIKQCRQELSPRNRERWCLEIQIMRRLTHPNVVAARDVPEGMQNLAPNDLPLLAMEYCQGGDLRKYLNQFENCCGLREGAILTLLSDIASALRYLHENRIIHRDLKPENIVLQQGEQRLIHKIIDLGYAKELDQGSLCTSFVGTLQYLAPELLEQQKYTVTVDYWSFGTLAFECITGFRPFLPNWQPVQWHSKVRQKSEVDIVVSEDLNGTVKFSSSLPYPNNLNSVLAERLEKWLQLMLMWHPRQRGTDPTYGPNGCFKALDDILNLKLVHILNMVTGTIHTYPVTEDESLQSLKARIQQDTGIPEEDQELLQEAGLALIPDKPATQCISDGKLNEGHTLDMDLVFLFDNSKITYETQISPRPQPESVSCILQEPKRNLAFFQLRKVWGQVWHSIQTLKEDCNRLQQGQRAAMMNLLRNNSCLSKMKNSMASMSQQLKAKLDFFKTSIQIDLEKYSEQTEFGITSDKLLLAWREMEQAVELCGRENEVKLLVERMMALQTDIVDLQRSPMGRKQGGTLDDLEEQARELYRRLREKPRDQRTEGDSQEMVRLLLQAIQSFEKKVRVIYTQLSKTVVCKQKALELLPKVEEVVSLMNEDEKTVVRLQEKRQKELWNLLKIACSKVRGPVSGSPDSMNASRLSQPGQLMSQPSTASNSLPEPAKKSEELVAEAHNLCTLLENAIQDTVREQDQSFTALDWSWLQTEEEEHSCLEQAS
# [9] = target: T3, Inhibitor of nuclear factor kappa-B kinase subunit beta (Homo sapiens); conditions: at 1 µM
# [10] = target: T4, Inhibitor of nuclear factor kappa-B kinase subunit epsilon (Homo sapiens) (UniProt Q14164); conditions: at 0.1 µM;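 also: mean inhibition of IKKε reported, from the GSK PKIS dataset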
# T4 sequence (whole entry): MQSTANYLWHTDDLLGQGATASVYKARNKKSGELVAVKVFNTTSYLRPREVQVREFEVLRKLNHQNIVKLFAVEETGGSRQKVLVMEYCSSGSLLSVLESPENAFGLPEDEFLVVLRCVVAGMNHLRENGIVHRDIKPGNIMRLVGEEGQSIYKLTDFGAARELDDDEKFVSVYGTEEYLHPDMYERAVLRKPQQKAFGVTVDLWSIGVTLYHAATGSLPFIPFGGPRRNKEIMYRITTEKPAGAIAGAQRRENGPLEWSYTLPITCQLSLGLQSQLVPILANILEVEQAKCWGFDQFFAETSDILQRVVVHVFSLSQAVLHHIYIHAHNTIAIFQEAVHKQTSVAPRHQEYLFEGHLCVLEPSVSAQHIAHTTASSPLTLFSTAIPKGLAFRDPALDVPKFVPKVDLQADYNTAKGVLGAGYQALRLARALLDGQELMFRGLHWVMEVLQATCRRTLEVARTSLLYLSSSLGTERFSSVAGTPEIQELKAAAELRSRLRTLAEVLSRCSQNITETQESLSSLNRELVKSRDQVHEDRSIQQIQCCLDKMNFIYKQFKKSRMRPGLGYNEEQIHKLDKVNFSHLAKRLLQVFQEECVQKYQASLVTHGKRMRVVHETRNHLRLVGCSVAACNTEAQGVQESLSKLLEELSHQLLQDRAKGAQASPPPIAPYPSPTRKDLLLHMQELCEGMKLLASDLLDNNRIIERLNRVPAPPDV
# Chain of Sphingosine kinase 1 (Homo sapiens) (Q9NYA1 whole entry): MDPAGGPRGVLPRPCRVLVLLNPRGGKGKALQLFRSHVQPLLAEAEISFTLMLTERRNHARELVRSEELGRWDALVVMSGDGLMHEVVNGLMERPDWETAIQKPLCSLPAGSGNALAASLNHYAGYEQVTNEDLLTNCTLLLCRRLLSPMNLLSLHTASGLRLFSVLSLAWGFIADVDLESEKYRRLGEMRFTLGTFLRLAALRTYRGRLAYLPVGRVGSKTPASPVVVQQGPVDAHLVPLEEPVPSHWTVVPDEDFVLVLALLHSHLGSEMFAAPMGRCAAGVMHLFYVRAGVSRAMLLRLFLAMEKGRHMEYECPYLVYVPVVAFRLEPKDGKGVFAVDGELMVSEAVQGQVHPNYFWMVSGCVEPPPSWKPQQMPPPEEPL
smiles,measurement,setting,value
c1cnn2ncc(-c3ccnc(Nc4ccc5c(c4)OCCO5)n3)c2c1,inhibition,[1],-1.74%
same,inhibition,[2],2.07%
same,inhibition,[3],0.2%
same,inhibition,[4],13.2%
same,inhibition,[5],47.5%
same,inhibition,[6],14.7%
same,inhibition,[7],60.5%
same,inhibition,[8],8.92%
same,inhibition,[9],30%
same,inhibition,[10],6.75%
